# Source: PubChem BioAssay
# Only some compounds are listed: those with a hit (about 11% of all), similar ones and a draw of the others.
# PNC inhibitor – High Content Assay for Compounds that inhibit the Assembly of the Perinucleolar Compartment; PC3M PTB-GFP, PNC prevalence imaging, 16 h; active compounds read low; activity change (PNC), negative = inhibition, % at 10 µM; 140,000 tested, 3.1% active; AID 2417, 2010;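 active = readout at or below -70, meaning at least 70% loss of cells showing the perinucleolar compartment, a nuclear body marking cancer cells; inconclusive = readout between -30 and a set limit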;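 also: plate controls were DMSO wells for no effect and camptothecin positive control wells for full effect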
#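 Compounds are pinned in duplicate onto adhered PC3M cells stably expressing GFP-tagged PTB and incubated 16 h at 37 C. Cells are then fixed, nuclei stained with Hoechst, and PNC-positive cells counted.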
# ALDH1A1 block – qHTS Assay for Inhibitors of Aldehyde Dehydrogenase 1 (ALDH1A1); Aldehyde dehydrogenase 1A1 (Homo sapiens), P00352; Purified ALDH1A1, NADH fluorescence, propionaldehyde substrate; Potency, µM (titrated, usually from 75.3 µM), for inactives: at the top dose activity, negative = inhibition, most hits filed as inhibitors; 220,000 tested, 7.3% active; active = well fitted inhibition curve with a large enough effect, not every such curve was filed as active; inconclusive = small, poorly fitted or top-dose-only effect, or another doubt; inactive = no such curve, though single readings can be large or run the other way;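 also: potency is read from the fitted curve at half-maximal effect; plate controls were no enzyme wells and a reference inhibitor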
# Target sequence (P00352 whole entry, looked up): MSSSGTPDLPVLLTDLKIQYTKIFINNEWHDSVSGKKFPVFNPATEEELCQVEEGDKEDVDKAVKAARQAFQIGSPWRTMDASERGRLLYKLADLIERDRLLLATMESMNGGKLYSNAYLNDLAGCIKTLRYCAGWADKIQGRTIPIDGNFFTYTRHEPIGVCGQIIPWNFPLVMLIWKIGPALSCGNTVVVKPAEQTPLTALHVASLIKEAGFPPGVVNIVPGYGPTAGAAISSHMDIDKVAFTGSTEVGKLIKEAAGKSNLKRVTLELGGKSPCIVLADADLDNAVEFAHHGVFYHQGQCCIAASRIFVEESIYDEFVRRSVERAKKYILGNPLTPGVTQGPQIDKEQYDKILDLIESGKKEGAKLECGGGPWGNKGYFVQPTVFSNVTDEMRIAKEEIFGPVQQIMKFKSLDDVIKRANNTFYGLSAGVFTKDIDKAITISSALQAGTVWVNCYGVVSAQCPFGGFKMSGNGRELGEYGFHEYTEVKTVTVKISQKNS
# HTT aggregate – qHTS Multiplex Assay to Identify Dual Action Probes in a Cell Model of Huntington: Aggregate Formation (GFP) | Potency, µM (highest dose often 46.1 µM), for the others: top-dose activity change, negative = inhibition, most hits filed as inhibitors | 220,000 tested, 1.1% active | PC12 HttQ103-GFP aggregates, Acumen cytometry, 40 h; also: potency is read from the fitted curve at half-maximal effect; % is scaled to controls: 0 for no effect and ±100 for the full control effect; nearly all actives have a fitted effect of over 60% in size
#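 PC12 cells stably carrying ecdysone-inducible HTT exon 1 Q103–GFP were induced with tebufenozide (100 nM final) and treated with library compounds in titration. GFP aggregates in lysates were counted by laser scanning cytometry.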
# HTT cytoprotect – qHTS Multiplex Assay to Identify Dual Action Probes in a Cell Model of Huntington: Cytoprotection (ATP); PC12 HTT-Q103 induced, cytoprotection, ATP luminescence, 40 h; 230,000 tested, 0.14% active; Potency, µM (highest dose often 56.4 µM), without a hit: cytoprotection (ATP increase), usual class: activators; also: potency is read from the fitted curve at half-maximal effect; % of control where 0% means no effect; nearly all actives have a fitted effect of over 45% in size
#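 Readout: ATPlite luminescence (ATP level). Model: stable PC12, inducible Htt exon1 Q103-GFP. Inducer: tebufenozide, 100 nM final. Compounds: dose series. No G418 in medium.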
# HPGD inh – qHTS Assay for Inhibitors of HPGD (15-Hydroxyprostaglandin Dehydrogenase); purified HPGD, NADH fluorescence kinetic, PGE2 substrate; Potency, µM, inactives show top-dose activity change, negative = inhibition, usual class: inhibitors; 150,000 tested, 4.3% active; AID 894, 2007; active = well fitted inhibition curve with a large enough effect, not every such curve was filed as active; inconclusive = small, poorly fitted or top-dose-only effect, or another doubt; inactive = no such curve, though single readings can be large or run the other way; also: potency is read from the fitted curve at half-maximal effect; % is scaled to controls: 0 for no effect and ±100 for the full control effect
# Target sequence (P15428 whole entry, looked up): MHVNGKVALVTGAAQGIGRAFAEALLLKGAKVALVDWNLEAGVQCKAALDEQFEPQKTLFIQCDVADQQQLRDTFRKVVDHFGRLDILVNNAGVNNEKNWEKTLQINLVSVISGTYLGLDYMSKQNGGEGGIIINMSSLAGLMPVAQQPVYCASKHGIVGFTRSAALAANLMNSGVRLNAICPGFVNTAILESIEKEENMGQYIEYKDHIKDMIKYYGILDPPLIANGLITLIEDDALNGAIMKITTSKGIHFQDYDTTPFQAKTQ
#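 20 nM HPGD preincubated 15 min at room temperature with compound in 50 mM Tris-HCl pH 8, 0.01% Tween 20. Started with 1 mM NAD+ and 30 uM prostaglandin E2; NADH fluorescence (360/450 nm) read 5 times over 30-s intervals, last minus first.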
# CBFb-RUNX1 inh – qHTS Assay for Compounds Blocking the Interaction Between CBF-beta and RUNX1 for the Treatment of Acute Myeloid Leukemia; Runt-related transcription factor 1 (Homo sapiens) + Core-binding factor subunit beta …; Potency, µM (titrated, usually from 59.8 µM), inactives show top-dose activity, negative = inhibition, usual class: inhibitors; 230,000 tested, under 10 active; AlphaScreen CBFb-His/RUNX1-biotin binding, biochemical; AID 1477, 2009; also: % of control where 0% means no effect
#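 Read-out: AlphaScreen. Format: His-CBF-beta with biotinylated RUNX1 (30 nM each) preincubated 20 min, compound 15 min, Ni-chelate plus streptavidin beads 90 min; room temperature throughout.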
# * = called active by the depositor; ? = inconclusive; / = not tested or not shown; [ ] = dose if it differs, or a comment. Unless noted, calls follow the shape of the dose curve; as a rule, active = well fitted curve in the direction sought with a large enough effect; inconclusive = small, poorly fitted or top-dose-only effect, or another doubt; inactive = no such curve, though single readings can be large; an effect the other way counts as inactive or inconclusive.
SMILES,PNC inhibitor,ALDH1A1 block,HTT aggregate,HTT cytoprotect,HPGD inh,CBFb-RUNX1 inh
COc1cccc(CC(NC(C)=O)C(=O)NC2CCN(c3ncccc3[N+](=O)[O-])CC2)c1 (configuration not stated),/,3.9%,-8.8%,-7.7%,/,-4.1%
Cc1ccc(NC2=C/C(=N/S(=O)(=O)c3cccs3)c3ccccc3C2=O)cc1C,-4.7,2.7%,?,/,-6.0%,-1.4%
Cc1cc2c(nc1C)CCCN2C[C@@H](O)CN1CCN(C)CC1,/,-12.1%[13.5 µM],/,-7.9%[10 µM],/,-15.0%[13.1 µM]
c1ccc(-c2cc(N3CCOCC3)nc(-c3ccccc3)n2)cc1,-82.6*,-9.0%,-5.0%,-0.7%,-7.2%,1.4%
c1cc(Nc2ncnc3sccc23)cc(-c2nnc3n2CCCCC3)c1,9.8,-7.3%,?,-4.3%,22.4µM*,-13.9%
CCOC(=O)c1c(-c2ccc(F)cc2)csc1NC(=O)C1CC=CCC1C(=O)O (configuration not stated),/,?,21.4%[9.22 µM],-19.8%,/,-2.0%
C=CCn1c(SCC(=O)O)nnc1-c1cccs1,13.8,-0.2%,20.3%,3.7%,-22.3%,0.2%
O=C(CC1Sc2ncnn2C1=O)Nc1ccc(Cl)cc1 (configuration not stated),/,7.94µM*,2.4%,/,/,-2.2%
CCOC(=O)c1[nH]c(C)c(C(=O)OCC(=O)N2CC(=O)Nc3ccccc32)c1C,6.1,-15.2%,18.6%,1.8%[10 µM],15.8µM*,1.0%
CCCOc1ccccc1Cn1c(=O)oc2ccc(C)cc21,?,?,-22.1%,-1.1%[10 µM],25.1µM*,23.4%
Cc1noc(C)c1CS(=O)(=O)c1ccc([N+](=O)[O-])cc1,/,31.6µM*,8.1%,3.7%,/,6.7%
CCSc1nc2ccccc2[nH]1,?,-0.4%,-14.0%,3.4%,-13.4%,-10.3%
CC(=O)OCC(=O)Nc1ccc(C(C)=O)cc1,1.0,?,8.8%,-8.6%,-7.4%,-0.9%
O=C(COc1ccccc1Cl)N(Cc1ccco1)C1CCS(=O)(=O)C1 (configuration not stated),-111.1*,23.9%,2.1%,14.7%,/,6.5%
O=C(O)c1ccccc1C(=O)Nc1ccc(Br)c(C(F)(F)F)c1,/,/,8.0%[9.22 µM],4.4%[10 µM],/,1.3%
COC(=O)CN(C)C(=O)CC1C(=O)NCCN1CC(C)(C)C (configuration not stated),/,-1.5%,?,1.12µM*,/,4.7%
COc1ccc(N2C(=O)CC(N3CCN(c4ccc(S(=O)(=O)N5CCCC5)cc4)CC3)C2=O)cc1 (configuration not stated),-25.6,22.4µM*,-9.1%,?,6.8%,5.8%
COc1ccccc1-n1cnnc1SCC(=O)Nc1cccc(S(=O)(=O)N2CCCCC2)c1,?,0.631µM*,-4.2%,15.4%[10 µM],-12.2%,-8.3%
O=C1CC(Nc2ccc(N3CCOCC3)cc2)C(=O)N1CCc1ccccc1 (configuration not stated),5.1,25.1µM*,-17.3%,-28.4%,-9.6%,-21.7%
O=C(COC(=O)c1ccc(O)cc1)NCc1ccc2c(c1)OCO2,/,-4.3%,8.1%,31.1%,/,3.0%
c1csc(-c2nn3c(Cn4cnc5ccccc54)nnc3s2)c1,?,?,-0.5%,-13.3%[0.074 µM],?,6.2%
CCC(Oc1ccccc1)C(=O)Nc1nnc(C)s1 (configuration not stated),-116.6*,4.7%,-3.8%,-21.1%,-4.2%,1.5%
Cc1ccc(S(=O)(=O)N(CC(=O)NCC2CCCO2)c2cccc([N+](=O)[O-])c2)cc1 (configuration not stated),/,14.1µM*,2.8%,-18.3%,/,19.0%
CCOC(=O)C1CSc2[nH]c(=O)sc2C1c1ccccc1 (configuration not stated),5.0,28.2µM*,17.6%,-19.3%,-6.8%,-2.7%
CN(C)c1ccc(CN(C(=O)C2COc3ccccc3O2)C2CCS(=O)(=O)C2)cc1 (configuration not stated),11.1,4.47µM*,30.1%,10.7%[0.074 µM],/,-24.3%
SMILES,PNC inhibitor,ALDH1A1 block,HTT aggregate,HTT cytoprotect,HPGD inh,CBFb-RUNX1 inh
CCCCOC(=O)c1ccc(NC(=O)c2ccoc2C)cc1,?,-8.4%,?,-15.1%,-15.2%,11.6%
CCN(CC)c1ncnc2scc(C3COc4ccccc4O3)c12 (configuration not stated),-100.0*,3.1%,?,21.1%[10 µM],-16.8%,0.8%
C/C(=N\NC(=O)C1CC1c1ccccc1)c1cccc([N+](=O)[O-])c1 (configuration not stated),36.2,6.4%,11.6%,?,-4.1%,-1.0%
O=C(/C=C/c1ccc(-c2ccccc2[N+](=O)[O-])o1)c1ccc(F)cc1,94.8,-1.0%,11.3%,-25.0%,?,-19.4%
CC(=O)COc1ccc2c(-c3cccc([N+](=O)[O-])c3)cc(=O)oc2c1,/,?,-14.9%[9.22 µM],-33.0%,/,-2.5%
CCOC(=O)C1=C(C)NC(=O)NC1c1ccc(OC(=O)c2ccco2)cc1 (configuration not stated),15.7,0.9%,13.3%,-7.0%[10 µM],-10.1%,1.8%
O=C(CSc1ncn[nH]1)Nc1ccc(Cl)c(Cl)c1,?,3.98µM*,-9.0%,-5.8%,-3.4%,10.4%
COc1cccc(Cn2c(=O)c(-c3cccs3)nc3cnc(N4CCN(C)CC4)nc32)c1,/,-4.9%,/,3.2%,-10.3%,/
Cc1ccsc1C(=O)NC(C)c1ccc2c(c1)OCO2 (configuration not stated),-118.9*,9.9%,-13.4%,0.3%[10 µM],-7.5%,-1.2%
Cc1cccc(NS(=O)(=O)c2ccc(Cl)c(C(=O)O)c2)c1,/,14.2%,/,/,-9.0%,/
COc1ccc(/C=N/NC2=NCCCCC2)cc1,3.3,?,-10.5%,2.9%,12.6µM*,1.7%
O=C1C2C3C=CC(C2C(=O)N1C1CCCCC1)C1C2C(=O)N(C4CCCCC4)C(=O)C2C31 (configuration not stated),-1.5,1.41µM*,12.8%,11.0%[1.9 µM],3.3%,4.2%
COc1ccc2c(c1)C(=O)[C@@H](OC(=O)NCc1ccco1)[C@H](c1ccc(OC)c(Br)c1)O2,/,?,/,-23.5%,-14.5%,-0.2%
